HCV inhibitor: HCV inhibition | AID 651820 | 3.4% of 340,000 active | Huh7.5.1 HCVcc-Cre infection, luciferase reporter, 44 h | Potency, µM (top dose mostly 41.8 µM), usual class: inhibitors; active = well fitted inhibition curve with a large enough effect; inconclusive = small, poorly fitted or top-dose-only effect, or another doubt; inactive = no such curve, though single readings can be large or run the other way
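Seed cells (1,000/well) for 4 h; treat with compound and infect with HCVcc-Cre, moi about 0.5. Incubate 44 h, then detect luciferase activity.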
MARV entry inh: blocks Marburg virus binding to or entry into cells. Marburg virus pseudotyped entry inhibition, cell reporter. Potency, µM (highest dose often 37.8 µM), usual class: inhibitors. 1.8% of 300,000 active. AID 540276; calls by dose curve; tested in HEK293 cells
LASV entry inh: Lassa virus entry inhibition; Potency, µM (titrated, usually from 37.9 µM), usual class: inhibitors; Lassa virus pseudotype entry inhibition, cell reporter; 1.2% of 300,000 active; calls by dose curve; tested in HEK293 cells; note: nearly all actives have a fitted effect of over 50% in size
Cycloheximide cs: affects cycloheximide protein synthesis inhibition readout, counter-screen; max response, %; 12% of 300,000 active; AID 2314; cell reporter, cycloheximide protein synthesis inhibition counterscreen; in the data active = max response mostly above about 13%, no sharp cut-off; inactive = mostly below about 14%; note: read at 38.3 µM for the half of the compounds with a filed dose
FMDV antiviral: foot and mouth disease virus antiviral activity; FMDV antiviral cell-based qHTS; Potency, µM (doses to about 57.9 µM), actives largely listed as inhibitors; 1.2% of 410,000 active; AID 1159524; calls by dose curve; tested in HEK293T cells; note: read-out not given here; nearly all actives have a fitted effect of over 45% in size
Shiga inhibitor: Shiga toxin inhibition; 9.2% of 290,000 active; inhibition, % at 38.7 µM; Vero cells, Shiga toxin protein synthesis inhibition reporter; AID 2315; in the data active = inhibition mostly above about 28%, no sharp cut-off; inactive = mostly below about 43%
A number is an active result; i = inactive; ? = inconclusive; nt = no result shown; + = active, no number. Most compounds without a hit are left out; they make up all but 13% or so of the library.

SMILES	HCV inhibitor	MARV entry inh	LASV entry inh	Cycloheximide cs	FMDV antiviral	Shiga inhibitor
Cn1cc(S(=O)(=O)N2CCOCC2)cc1C(=O)Nc1ccc(Cl)cc1	i	nt	nt	i	i	38.6
CCOc1ccc(Nc2ncnc(N)n2)cc1	i	i	i	i	nt	45.0
c1ccc(-c2oc3ncnc(NCCCn4ccnc4)c3c2-c2ccccc2)cc1	11µM	?	i	i	?	i
O=C(N=C1c2ccccc2CN1c1ccc(F)cc1)c1ccc(Cl)nc1	i	i	i	24	i	i
CCC(=O)Nc1c2c(nn1-c1ccccc1)CSC2	i	nt	nt	i	i	i
CCOC(=O)C1CCN(C(=O)CSc2n[nH]c(-c3ccccc3)n2)CC1	nt	nt	i	nt	i	nt
COc1cccc(N/C=C/C(=O)c2ccc(Br)cc2)c1	i	?	?	nt	i	nt
Cc1ccc(CN(CC(=O)NC2CCCC2)C(=O)CSc2nnc(COc3ccccc3)o2)cc1	?	i	i	i	i	i
COc1ccc(CC(N)c2csc(NC(=O)C(c3ccccc3)c3ccccc3)n2)cc1 (stereo unspecified)	nt	nt	nt	nt	i	nt
Cc1ccc(-c2nc(Cn3c(SCc4ccc(F)cc4)nc4cccnc43)c(C)o2)cc1	nt	nt	i	nt	i	nt
CN(Cc1cccs1)C(=O)CCc1c[nH]c2ccccc12	i	i	i	16	i	i
Cn1c(N)c(C(=O)CSc2ccc3c(c2)OCCO3)c(=O)n(C)c1=O	i	i	i	i	i	i
CSc1ccccc1OCc1cc(C(=O)N2CCc3c(Cl)cccc3C2)no1	13µM	?	i	i	i	i
COc1ccc(NC(=S)Nc2cccc3cnccc23)cc1	i	i	i	i	i	i
COc1ccc(/C=N/Nc2nc3ccccc3s2)cc1O	i	?	?	i	i	68.1
CCC(=O)Nc1cc(-c2nn(C)c(=O)c3ccccc23)ccc1N1CCOCC1	?	i	i	i	i	i
CCc1nnc(NS(=O)(=O)c2ccc(NC(=O)c3ccc(S(=O)(=O)N(CC)CC)cc3)cc2)s1	i	i	?	i	i	i
COc1ccccc1CNC(=O)c1ccc2c(c1)N(Cc1c(F)cccc1Cl)C(=O)CS2	nt	?	?	nt	i	nt
CCN(CC)CCn1c2ccccc2c2cnc(N)c(C#N)c21	10µM	11.2µM	?	i	i	i
CC(C)(C)c1csc(NC(=O)c2ccncc2)n1	?	?	?	i	?	i
COc1ccc(C2CC(O)(c3ccccc3)Oc3cc(C)c(Cl)c(C)c32)cc1 (stereo unspecified)	nt	nt	nt	i	nt	i
COc1ccc(-c2nc(SCC(=O)NCCCc3ccccc3)n[nH]2)cc1	nt	nt	?	nt	i	nt
Cc1ccc(C(=O)NCCCc2ccccc2)c(Cl)c1	?	i	i	37	i	nt
CCC(Cc1ccccc1)n1c(=S)[nH]c2ccccc2c1=O (stereo unspecified)	i	i	i	i	i	i
CCC(=O)N1CCc2cc(Br)cc(S(=O)(=O)N3CCC(C(=O)N(CC)CC)CC3)c21	nt	i	i	nt	i	nt
SMILES	HCV inhibitor	MARV entry inh	LASV entry inh	Cycloheximide cs	FMDV antiviral	Shiga inhibitor
O=C(Cn1nc(C(F)(F)F)c2c1CCCC2)Nc1cccc(Cl)c1	nt	nt	i	nt	?	nt
O=C(O)CC/C(=N\NC(=O)c1ccccc1)c1cccs1	i	i	nt	49	i	109
Fc1ccc(NCc2cn3ccccc3n2)cc1	i	?	?	53	i	77
CCN1CCN(C(CNC(=O)c2ccc3c(c2)OCO3)c2cccnc2)CC1 (stereo unspecified)	i	i	i	20	i	i
COc1ccc(NC(=O)CSc2nc3ccccc3n2Cc2cccc(OC)c2)cc1	nt	nt	i	nt	i	nt
CCOCCN1CCN(c2c3c(nc4cc(-c5ccc(F)cc5)nn24)CCC3)CC1	i	i	nt	i	i	i
O=C(Cc1nnc(NC(=O)c2ccccc2)s1)N/N=C/c1cccc(O)c1	i	i	?	13.7	i	i
Cc1c(/C=N/NC(=O)c2ccc(Br)o2)cnn1C	i	i	i	38	i	57
O=C(CSc1ccccc1)N/N=C/c1ccccc1O	?	?	?	25	i	i
Cc1ccc(OCC(=O)Nc2ccc3c(c2)nc(CCN2CCN(c4ccccn4)CC2)n3C)cc1	nt	nt	nt	nt	3.55µM	nt
CC(C)(C)NC(=O)c1sccc1C(=O)O	nt	?	i	22.4	i	51.4
CCC(C)NC(=O)CSc1ccc(Cl)cc1 (stereo unspecified)	i	i	i	18.3	i	+
Cc1ccc(N(CCC#N)C(=O)CCl)cc1C	10µM	7.08µM	7.94µM	i	28.2µM	i
CC1c2[nH]c3ccccc3c2CCN1S(C)(=O)=O (stereo unspecified)	i	i	i	i	i	i
O=C(CCCCCNC(=O)c1ccccc1)N/N=C/c1ccco1	i	i	i	i	i	i
COc1ccc(C(=O)NN=C2CCCC2)cc1OC	i	i	i	i	i	i
Cc1ccc(S(=O)(=O)N(C)C)cc1NC(=O)CSc1nc2ncc(Cl)cc2[nH]1	2.5µM	i	i	nt	?	nt
COC(=O)c1cc(NC(=O)Nc2ccccc2)ccc1Cl	?	?	i	40.6	i	92.3
COC(=O)Cn1cnc2c(cnn2-c2ccc(OC)cc2)c1=O	i	i	i	23	i	i
O=C(CNC1CCCCCC1)Nc1ccccc1N1CCCCC1	?	?	?	i	i	i
CCOc1ccc(CC(=O)Nc2nccs2)cc1	i	i	i	20	i	i
O=C(NC(=Nc1nc2ccccc2o1)NC(=O)c1ccccc1)c1ccccc1	i	?	i	i	i	i
O=C(N/N=C/c1cn(-c2ccccc2)nc1-c1cc2ccccc2o1)c1c[nH]c2ccccc12	11µM	?	?	45	i	133
O=C(CCC(=O)c1cccs1)Nc1ccc(N2CCCCC2)cc1	i	?	?	45	i	86
CCOc1ccccc1Oc1cn[nH]c1-c1ccc(OCC(=O)NN)cc1O	?	?	i	i	?	i
SMILES	HCV inhibitor	MARV entry inh	LASV entry inh	Cycloheximide cs	FMDV antiviral	Shiga inhibitor
Nc1ccc(C(=O)OCC(=O)Nc2cc([N+](=O)[O-])ccc2F)cc1	i	nt	nt	12	i	i
Cc1nc(C(C)N(C)Cc2nc(-c3ccc4c(c3)OCO4)no2)c(C)s1 (stereo unspecified)	i	?	i	51	i	i
COc1ccccc1OCC(=O)N(Cc1nc(-c2ccc(Cl)cc2)no1)C(C)C	?	nt	nt	i	i	i
COc1ccc(Cn2nnnc2C(c2ccncc2)N2CCOCC2)cc1 (stereo unspecified)	i	i	i	i	i	i
Cc1ccc(SCC(=O)NC2CCS(=O)(=O)C2)cc1C (stereo unspecified)	?	i	i	nt	i	nt
COc1cc(CC(=O)NCC2COc3ccccc3O2)cc(OC)c1OC (stereo unspecified)	i	i	i	i	i	i
COc1ccccc1NC(=O)CCC(=O)OCC(=O)c1ccc(C)c([N+](=O)[O-])c1	i	i	i	i	i	i
Cc1nc2cc3c(=O)n(C)cnc3cc2n1Cc1ccccc1	nt	nt	nt	nt	i	nt
CC(C)Cn1c(=O)c2ccccc2n2c(CCC(=O)NCc3ccccc3Cl)nnc12	nt	i	nt	nt	i	nt
O=C(NC(=S)Nc1ccccc1N1CCOCC1)c1ccc(-c2cccc(Cl)c2)o1	i	i	i	i	i	i
